Screening data from PubChem.
Rango dissoc inh: prevents RanGTP from dissociating the Rango-importin beta complex; O95149+P62826; Biochemical FRET Rango-importin beta, RanGTP-induced dissociation; Potency, µM (titrated, usually from 46.1 µM), for the others: at the top dose activity change, negative = inhibition; hit rate 0.071% among 340,000; note: % of control where 0% means no effect; nearly all actives have a fitted effect of over 45% in size
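FRET read at 45 min, room temperature: inhibitors block the CFP/YFP signal rise when RanGTP (0.6 uM Ran, 2 mM GTP, 0.2 uM RCC1) frees Rango (0.1 uM) from importin beta (0.25 uM). Pre-read after 5 min compound exposure flags interference.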
S-ASM inh: inhibitors of human secretory acid sphingomyelinase; P17405; placental ASM, HMU-PC fluorogenic substrate, 60 min; Potency, µM (series often up to 57.5 µM), without a hit: at the highest dose activity change, negative = inhibition, actives largely listed as inhibitors; hit rate 0.006% among 340,000; AID 504937; active = well fitted inhibition curve with a large enough effect; inconclusive = small, poorly fitted or top-dose-only effect; inactive = no such curve, though single readings can be large or run the other way
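Fluorogenic HMU-PC substrate (9 uM final) is turned over by placental ASM in 60 min at 37 C after a 10 min compound preincubation. Reaction ended by alkaline stop (pH 10), with fluorescence read at 386/447 nm.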
gsp agonist: gsp mutant agonism | Potency, µM (highest dose often 76.9 µM), without a hit: top-dose activation (cAMP increase), hits mostly activators | hit rate 0.13% among 340,000 | gsp mutant cells, cAMP HTRF, 30 min; active = well fitted activation curve with a large enough effect; inconclusive = small, poorly fitted or top-dose-only effect, or another doubt; inactive = no such curve, though single readings can be large or run the other way; cell line not stated here;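 note: phosphodiesterase inhibitor Ro 20-1724 added with compounds to block cAMP breakdown; nearly all actives have a fitted effect of over 60% in size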
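Cells in DMEM/10% FBS with G418 were pretreated with compounds in DMSO plus […] (300 uM stock) for 30 min at 37C. cAMP was measured by HTRF (cAMP-d2 plus anti-cAMP antibody-K) after 30 min at room temperature.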
gsp antagonist: gsp mutant antagonism; gsp-mutant cells, cAMP HTRF, 30 min; Potency, µM (top dose mostly 76.9 µM), for inactives: at the top dose activity change, negative = inhibition, usual class: inhibitors; hit rate 0.4% among 340,000; AID 624288; calls by dose curve; cell line not stated here;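 note: intracellular cAMP measured with PDE inhibitor Ro 20-1724 present during compound exposure; % is set by controls: 0 for no effect and ±100 for the full control effect; nearly all actives have a fitted effect of over 65% in size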
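Cells in G418 medium, seeded 16-24 h, 37C; buffer exchange to DPBS + 1 mM CaCl2, 0.5 mM MgCl2, 0.05% BSA; cpds in DMSO + […] (300 uM stock), 30 min 37C; HTRF cAMP detection.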
Rango-impB inh: Rango-importin beta binding inhibition | Rango CFP/YFP FRET sensor + importin beta, 45 min | Potency, µM (titrated, usually from 92.2 µM), inactives show at the highest dose inhibition of complex formation | AID 540263 | hit rate 0.031% among 340,000;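 note: 0% = DMSO wells and 100% = buffer wells lacking importin beta; nearly all actives have a fitted effect of over 15% in size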
Target sequence (Q14974 whole entry, looked up): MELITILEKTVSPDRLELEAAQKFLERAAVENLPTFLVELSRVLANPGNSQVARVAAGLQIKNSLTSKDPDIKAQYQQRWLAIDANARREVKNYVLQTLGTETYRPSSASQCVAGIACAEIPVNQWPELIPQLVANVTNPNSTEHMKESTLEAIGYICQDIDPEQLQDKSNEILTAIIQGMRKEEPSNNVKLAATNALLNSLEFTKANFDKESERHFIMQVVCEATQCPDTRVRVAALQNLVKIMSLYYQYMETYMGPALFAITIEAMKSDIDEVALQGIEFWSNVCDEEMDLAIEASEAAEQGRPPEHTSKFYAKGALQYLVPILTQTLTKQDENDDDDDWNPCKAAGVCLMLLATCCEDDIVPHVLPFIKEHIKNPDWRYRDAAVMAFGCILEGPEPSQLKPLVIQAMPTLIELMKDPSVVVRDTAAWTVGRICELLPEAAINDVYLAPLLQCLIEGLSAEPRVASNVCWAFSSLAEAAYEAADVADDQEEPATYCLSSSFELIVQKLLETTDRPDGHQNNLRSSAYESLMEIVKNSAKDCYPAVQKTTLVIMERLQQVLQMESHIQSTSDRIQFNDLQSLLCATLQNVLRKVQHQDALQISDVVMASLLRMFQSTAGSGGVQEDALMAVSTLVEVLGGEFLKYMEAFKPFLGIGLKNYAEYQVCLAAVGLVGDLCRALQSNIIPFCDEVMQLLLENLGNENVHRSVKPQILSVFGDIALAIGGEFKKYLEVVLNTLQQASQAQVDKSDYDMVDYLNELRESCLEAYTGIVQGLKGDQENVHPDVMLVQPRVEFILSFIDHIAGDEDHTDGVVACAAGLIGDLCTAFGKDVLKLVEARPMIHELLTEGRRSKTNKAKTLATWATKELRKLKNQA
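FRET biosensor Rango (snurportin 1 IBB between N-terminal EYFP and C-terminal Cerulean), 50 nM in PBS/1 mM DTT/0.02% Tween-20/0.1% BSA, preincubated 5 min RT with compound; 0.125 microM importin beta added, 45 min RT, CFP/YFP FRET ratio read.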
* marks the source's active call; other numbers are inactive results; u = inconclusive; x = no result given; [ ] = dose if it differs, or a comment. An excerpt weighted towards active compounds, which were near 0.67% of everything screened. Unless noted, calls come from the whole dose curve. Potency is the fitted concentration of half-maximal effect.

SMILES | Rango dissoc inh | S-ASM inh | gsp agonist | gsp antagonist | Rango-impB inh
CCOC(=O)C1Cc2c([nH]c3ccccc23)C(C)N1 (stereo not drawn) | -2% | 1% | -34% | 4% | u
Cc1csc(=O)n1CCC(=O)OCC(=O)c1c(N)n(C)c(=O)n(C)c1=O | -12% | 4% | 25µM* | 2% | 2%
Cc1cccc(-c2nnc(NC(=O)c3ccco3)s2)c1 | 1% | 0% | u | -6% | -2%
Cc1c(/C(O)=C2/C(=O)C(=O)N(CCN3CCOCC3)C2c2ccccn2)cnn1-c1ccccc1 (stereo not drawn) | u | 1% | 9%[15.4 µM] | -1% | u
CC(C)c1ccc(NC(=O)c2snc3ccc(Cl)cc23)cc1 | 1% | -23% | 18% | 28µM* | 1%
CCOC(=O)/C(C#N)=C1\CCCN1CC(N)=S | 1% | -1% | -14%[15.4 µM] | -10% | -1%
CN(CCc1ccccc1)C(=O)c1cccc(NC(=O)Cc2cccc([N+](=O)[O-])c2)c1 | 13% | -1% | x | -22% | -1%
CCOC(=O)c1c(C)[nH]c(C(=O)COC(=O)CNS(=O)(=O)c2ccc(C)cc2)c1C | 7% | -10% | -17% | 32µM* | u
CCn1c(=O)c([N+](=O)[O-])c(NCCc2ccccc2)c2ccccc21 | -4% | -18% | -8% | 40µM* | 5%
COc1ccc(C(=O)CSc2nnc(Cn3cnc4ccccc43)o2)cc1 | -6% | -11% | -13% | 40µM* | 0%
Cc1ccc(C(=O)NC(=S)Nc2ccc(-c3cc4ccccc4oc3=O)cc2)c(C)c1 | 31% | 24% | 20µM* | 7% | 0%
COc1cccc2cc(C(=O)C3=C(O)C(=O)N(c4cc(C)on4)C3c3cccs3)oc12 (stereo not drawn) | u | 1% | 7.9µM* | -12% | u
NS(=O)(=O)c1ccc(N=Nc2c[nH]c(=O)c(O)c2)cc1 | 23µM* | -10% | -30% | u | u
Cc1c(C(=O)N(C)Cc2cccc(F)c2)oc2c(Cl)cccc12 | 11% | -30% | 22%[15.4 µM] | -13% | 1%
O=C(Nc1cccc(Br)c1)c1ccc2nc(N3C(=O)CCC3=O)sc2c1 | -8% | -19% | -24% | 35µM* | -1%
CN(C)S(=O)(=O)N1CCC(Oc2cccc(C(=O)NC3CCCCC3)c2)CC1 | 8% | 1% | 8% | u | -3%
O=C(C1=C(O)C(=O)N(CCN2CCOCC2)C1c1cccnc1)c1cc2ccccc2o1 (stereo not drawn) | -12% | -3% | u | 19% | 1%
O=[N+]([O-])c1ccc(N2CCCC2)c([N+](=O)[O-])c1 | x | x | 40% | x | x
O=C(C1CCC(CNS(=O)(=O)c2cccc3nsnc23)CC1)N1CC=C(c2ccccc2)CC1 (stereo not drawn) | -3% | -6% | -14% | 35µM* | 0%
Cc1nn(C)c(C)c1CN(C(=O)C1CCC(=O)N(C2CCCCCC2)C1)C(C)C (stereo not drawn) | -10% | 1% | -2% | 13% | 3%
CSCC[C@@H](C(=O)NCCCCCCCCCCC(=O)N1CCN(C(=O)OC(C)(C)C)CC1)n1cc(CCO)nn1 | -2% | 5% | -23% | 32µM* | 6%
C[C@H]1O[C@H](O[C@H]2[C@H](O[C@@H]3CC[C@@]4(C)C(CC[C@]5(C)C4CC=C4[C@@H]6CC(C)(C)CC[C@]6(C(=O)O[C@@H]6O[C@H](CO)[C@@H](O)[C@H](O)[C@H]6O)CC[C@]45C)C3(C)C)O[C@H](C(=O)O)[C@@H](O)[C@@H]2O)[C@@H](O)[C@@H](O)[C@@H]1O (stereo partly drawn) | -10% | 3% | -35% | -4% | -1%
Cc1ccccc1-n1c(C)nnc1SCC(=O)N(C)C1CCS(=O)(=O)C1 (stereo not drawn) | 1% | -2% | 12% | 15% | -4%
O=C(O)c1cc(C(=O)O)c(-c2ccccc2)c(C(=O)O)c1 | -7% | 2% | 1% | 15% | -4%
Cc1cccc(OCCn2c(-c3ccco3)nc3ccccc32)c1 | -10% | -16% | 1% | 35µM* | -1%
O=[N+]([O-])c1ccc(-c2nc(Nc3cccc(O)c3)c3ccccc3n2)cc1 | 0% | u | u | 28µM* | 2%
CCN1CCN(c2ccc(S(=O)(=O)N3CCOCC3)cc2NC(=O)C(C)Oc2ccc(Cl)cc2)CC1 (stereo not drawn) | -1% | -4% | -2%[15.4 µM] | 1% | 1%
COc1ccc(C(=O)NCC(=O)n2nc(C)cc2C)cc1OC | -1% | 0% | 10µM* | 9% | 3%
